IL-1B inflam inh: qHTS for Inhibitors of Inflammasome Signaling: IL-1-beta AlphaLISA Primary Screen; THP-1 LPS/ATP IL-1B secretion, AlphaLISA, 16 h; stronger effect = lower value; activity change, % at 57.5 µM; hit rate 4.7% among 360,000; AID 743279, 2014; in the data active = activity change below about -50%; inconclusive = mostly about -30% to -49%
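Secreted IL-1B measured by AlphaLISA bead assay after 16 h compound exposure of THP-1 cells; compounds (final up to 57.5 uM) added 1 h before LPS (250 ng/mL) and ATP (1.25 mM) stimulation; lower signal means less secretion.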
TDP1 cell noCPT: qHTS for Inhibitors of human tyrosyl-DNA phosphodiesterase 1 (TDP1): qHTS in cells in absence of CPT; Potency, µM (titrated, usually from 46.2 µM), most hits filed as inhibitors; AID 686978, 2013; hit rate 15% among 420,000; DT40 Tdp1-/- hTDP1 cells, no CPT, ATP luminescence, 48 h; also: nearly all actives have a fitted effect of over 55% in size
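Luminescent ATP content (CellTiter-Glo) served as the growth readout. Knockout chicken DT40 cells expressing human TDP1 were exposed to compounds without camptothecin for a minimum 48 hr at 37 °C.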
ELG1 DNA repair: qHTS screen for small molecules that inhibit ELG1-dependent DNA repair in human embryonic kidney (HEK293T) cells expressing luciferase-tagged ELG1 | Potency, µM (series often up to 46.1 µM), most hits filed as inhibitors | AID 504467, 2011 | hit rate 2.3% among 330,000 | HEK293T ELG1-luciferase reporter, luminescence, 16 h; DNA damage induced by 5-fluorouridine; also: nearly all actives have a fitted effect of over 55% in size
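In this reporter screen, reduction of luminescence relative to DMSO vehicle indicated activity. Compounds and 5-fluorouridine were added together to 2,000 cells per well, incubated for 16 hr at 37 °C, then developed with ONE-Glo.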
VP16 counter: VP16 counterscreen qHTS for inhibitors of ROR gamma transcriptional activity; Drosophila S2 Gal4-VP16 UAS-luciferase, luminescence, 20 h; Potency, µM (highest dose often 53.6 µM), most hits filed as inhibitors; hit rate 3.5% among 310,000; AID 2546, 2010;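 also: Gal4-VP16 expression switched on by copper sulfate through the metallothionein promoter; nearly all actives have a fitted effect of over 50% in size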
TDP1 cell CPT: qHTS for Inhibitors of human tyrosyl-DNA phosphodiesterase 1 (TDP1): qHTS in cells in presence of CPT | chicken DT40 Tdp1-/-;hTDP1 cells + 20 nM CPT, ATP luminescence, 48 h | Potency, µM (doses to about 46.2 µM), actives largely listed as inhibitors | hit rate 12% among 420,000 | AID 686979, 2013; also: nearly all actives have a fitted effect of over 55% in size
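Cell growth measured by CellTiter-Glo luminescence after a minimum 48 h, 37 C compound exposure with 20 nM CPT in Tdp1-knockout DT40 cells stably expressing hTDP1, seeded 400/well; qHTS titration format.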
RORg inh: qHTS for inhibitors of ROR gamma transcriptional activity | Nuclear receptor ROR-gamma (Mus musculus), P51450 | Drosophila S2 Gal4-RORgamma UAS-luciferase reporter, 20 h | Potency, µM (highest dose often 53.6 µM), hits mostly inhibitors | hit rate 5.4% among 310,000 | AID 2551, 2010; also: nearly all actives have a fitted effect of over 60% in size
Target sequence (P51450 whole entry, looked up, the tested form may be a part): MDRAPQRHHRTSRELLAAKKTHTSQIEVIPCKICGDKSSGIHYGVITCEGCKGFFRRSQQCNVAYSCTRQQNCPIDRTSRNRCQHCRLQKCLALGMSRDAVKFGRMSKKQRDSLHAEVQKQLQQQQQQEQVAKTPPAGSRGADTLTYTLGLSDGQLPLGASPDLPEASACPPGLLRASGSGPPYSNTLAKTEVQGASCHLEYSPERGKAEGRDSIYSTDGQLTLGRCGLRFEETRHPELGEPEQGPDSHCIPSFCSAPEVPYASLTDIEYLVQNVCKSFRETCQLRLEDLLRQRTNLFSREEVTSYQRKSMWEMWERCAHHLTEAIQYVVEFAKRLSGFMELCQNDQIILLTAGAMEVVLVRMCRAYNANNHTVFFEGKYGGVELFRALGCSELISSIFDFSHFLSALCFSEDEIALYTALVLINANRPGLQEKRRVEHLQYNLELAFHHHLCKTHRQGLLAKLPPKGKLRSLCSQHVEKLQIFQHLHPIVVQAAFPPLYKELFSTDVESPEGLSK
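A Gal4/UAS one-hybrid system in insect cells: metallothionein-promoter Gal4–ROR gamma fusion plus Photinus luciferase reporter. Copper sulfate 700 uM final, 20 hr ambient incubation, luminescent detection after 10 min with reagent.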
A number is an active result; [ ] = dose if it differs, or a comment. An excerpt weighted towards active compounds, which were near 21% of everything screened. Unless noted, calls follow the shape of the dose curve; as a rule, active = well fitted curve in the direction sought with a large enough effect; inconclusive = small, poorly fitted or top-dose-only effect, or another doubt; inactive = no such curve, though single readings can be large; an effect the other way counts as inactive or inconclusive.

How did CC1CCCC(C)N1C(=O)COC(=O)c1c[nH]c2ccccc12 (stereo not drawn) do in these assays?
IL-1B inflam inh: inactive; TDP1 cell noCPT: 3.3µM; ELG1 DNA repair: inconclusive; TDP1 cell CPT: inactive

How did O=C(CN1C(=O)S/C(=C/c2ccncc2)C1=O)Nc1ccccc1 do in these assays?
IL-1B inflam inh: inactive; TDP1 cell noCPT: inconclusive; ELG1 DNA repair: inactive; VP16 counter: inconclusive; TDP1 cell CPT: 23µM; RORg inh: inactive

Results for O=C(/C=C/c1ccccc1)NC(=S)N1CCSCC1 ?
IL-1B inflam inh: inactive; TDP1 cell noCPT: inactive; ELG1 DNA repair: inactive; VP16 counter: 10µM; TDP1 cell CPT: inactive; RORg inh: 7.9µM

How did Cc1ccc(S(=O)(=O)N2CCOCC2)cc1NC(=O)COC(=O)COc1ccc(C#N)cc1 do in these assays?
IL-1B inflam inh: inactive; TDP1 cell noCPT: inconclusive; TDP1 cell CPT: inactive

How did CCOC(=O)c1ccc(NC(=O)C(CC)Sc2nc3ncccc3o2)cc1 (stereo not drawn) do in these assays?
TDP1 cell noCPT: inconclusive; TDP1 cell CPT: inactive

How did O=c1[nH]c2ccc(Br)cc2c(=O)o1 do in these assays?
IL-1B inflam inh: inactive; TDP1 cell noCPT: inactive; TDP1 cell CPT: inconclusive

What do the screens show for `CCC(=O)N1Cc2cc(C(=O)Nc3nccs3)nc(-c3cccc(-c4ccccc4OC)c3)c2[C@H]1CCO`?
IL-1B inflam inh: inconclusive; TDP1 cell noCPT: 16µM; TDP1 cell CPT: inconclusive

What do the screens show for `O=C(NCCc1cccs1)c1ccc(Cn2c(SCc3ccc(F)cc3)nc3cccnc32)cc1`?
TDP1 cell noCPT: 21µM; TDP1 cell CPT: inconclusive

Results for O=C1NN=C(c2ccccc2)CC1c1ccc(Cl)cc1Cl (stereo not drawn) ?
IL-1B inflam inh: inconclusive; TDP1 cell noCPT: inconclusive; ELG1 DNA repair: inactive; VP16 counter: inactive; TDP1 cell CPT: inconclusive; RORg inh: inactive

What do the screens show for `C=C1NC(=O)c2cc(CN(C)c3ccc(C(=O)N[C@@H](CCC(=O)O)C(=O)O)s3)ccc2N1`?
VP16 counter: inactive; RORg inh: inactive[10 µM]

How did COc1ccc(CN(C)c2nc(-c3cccnc3)nc3ccccc23)cc1OC do in these assays?
ELG1 DNA repair: inconclusive; VP16 counter: inactive; RORg inh: inactive

How did COC(C[C@@H]1O[C@H]1C(=O)[C@@H](C)OCc1ccccc1)OC do in these assays?
IL-1B inflam inh: inconclusive; TDP1 cell noCPT: inactive; TDP1 cell CPT: 18µM

How did O=C(COc1ccc(Cl)cc1)Nc1nnc2n1CCS2 do in these assays?
TDP1 cell noCPT: inactive; TDP1 cell CPT: inactive

How did COC(=O)C1=C(C)NC(=S)NC1c1ccc(-c2ccccc2C(=O)OC)o1 (stereo not drawn) do in these assays?
IL-1B inflam inh: inactive; TDP1 cell noCPT: 18µM; ELG1 DNA repair: inactive; VP16 counter: inactive; TDP1 cell CPT: inconclusive; RORg inh: 18µM

How did CCCCn1nnc(NC(=S)NC(=O)c2cccs2)n1 do in these assays?
IL-1B inflam inh: inactive; TDP1 cell noCPT: inconclusive; ELG1 DNA repair: inconclusive; VP16 counter: 1µM; TDP1 cell CPT: inactive; RORg inh: 1.1µM

How did O=C(Cc1cccc(NC(=O)C2CCCN(C(=O)C3CC3)C2)c1)Nc1cccc(C(=O)N2CCOCC2)c1 (stereo not drawn) do in these assays?
IL-1B inflam inh: inactive; TDP1 cell noCPT: inactive; TDP1 cell CPT: inactive

How did CC(C)C[C@@H](CN1CCC[C@@H]1CN1C(=O)C(=O)NC[C@@H]1Cc1ccccc1)N1C[C@H](Cc2ccc(O)cc2)N(CCc2ccccc2)C(=O)C1=O do in these assays?
IL-1B inflam inh: inactive; TDP1 cell noCPT: inconclusive; TDP1 cell CPT: inconclusive

How did CN(C(=O)c1cccc(NC(=O)Cc2ccc([N+](=O)[O-])cc2)c1)C1CCCC1 do in these assays?
IL-1B inflam inh: inactive; TDP1 cell noCPT: 26µM; ELG1 DNA repair: inactive; TDP1 cell CPT: 23µM

What do the screens show for `O=C(Nc1cccc(F)c1)c1cnc2sc(N3CCCC3)nn2c1=O`?
TDP1 cell noCPT: 3.3µM; TDP1 cell CPT: 2.3µM

Results for COc1cccc(OCC(O)CN2CCN(c3ccccc3)CC2)c1 (stereo not drawn) ?
IL-1B inflam inh: inactive; TDP1 cell noCPT: inactive; ELG1 DNA repair: inactive; VP16 counter: inactive; TDP1 cell CPT: inactive; RORg inh: inactive

What do the screens show for `CNC(=S)Nc1ccc(Br)cc1`?
IL-1B inflam inh: inactive; TDP1 cell noCPT: inactive; ELG1 DNA repair: inactive; VP16 counter: inactive; TDP1 cell CPT: inactive; RORg inh: 35.5µM

Results for CC(C)c1ccc(CC(=O)N2CCC2(C)C(=O)Nc2ccc3c(c2)OCO3)cc1 (stereo not drawn) ?
IL-1B inflam inh: inactive; TDP1 cell noCPT: 18µM; TDP1 cell CPT: inconclusive

How did COc1cc(C)c(Cc2cnc(N)nc2N)cc1OC do in these assays?
TDP1 cell noCPT: 13.3µM; VP16 counter: inactive; TDP1 cell CPT: inconclusive; RORg inh: inactive

What do the screens show for `COc1cc(OC)c(OC)cc1/C=N/NC(=O)c1cc(-c2cccn2C)n[nH]1`?
IL-1B inflam inh: inactive; TDP1 cell noCPT: inactive; ELG1 DNA repair: inactive; VP16 counter: inactive; TDP1 cell CPT: inactive; RORg inh: inactive

How did N#Cc1ccccc1OCC(=O)NCc1ccccc1CN1CCCC1 do in these assays?
IL-1B inflam inh: inactive; TDP1 cell noCPT: inactive; ELG1 DNA repair: inconclusive; TDP1 cell CPT: inactive

What do the screens show for `COc1cccc(-c2cnc(C(O)c3ccc(F)c(F)c3)[nH]2)c1` (stereo not drawn)?
IL-1B inflam inh: inactive; TDP1 cell noCPT: inconclusive; TDP1 cell CPT: inconclusive

How did CN(CC(=O)Nc1ccc(Cl)c(C(F)(F)F)c1)C(=O)c1ccc2c(c1)NC(=O)CS2 do in these assays?
IL-1B inflam inh: inactive; TDP1 cell noCPT: 23.1µM; ELG1 DNA repair: inconclusive; TDP1 cell CPT: inconclusive

What do the screens show for `Cc1csc(N(C(=O)c2cccc(S(=O)(=O)N(C)C)c2)c2ccccc2)n1`?
IL-1B inflam inh: inactive; TDP1 cell noCPT: inconclusive; ELG1 DNA repair: 15µM; VP16 counter: inactive; TDP1 cell CPT: 15µM; RORg inh: inactive

Compound activity from PubChem.
